In PubChem BioAssay (NCI):
About 79,000 compounds went through this panel and 15% of them were active in at least one assay; those are over-represented in the sample as a whole. Activity calls are given as the source filed them. No stated cut-off is given here; in the data, active means growth inhibition above about 70%; inactive means the rest.

Assays:
[1] = NCI Yeast Anticancer Drug Screen. Data for the rad50 strain (AID 155);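 further: 0% = growth of vehicle-only cultures of the same strain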; conditions: S. cerevisiae rad50 strain growth inhibition, hits give high values
Outline: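 A DNA repair-deficient yeast mutant serves as the test organism; compound-induced growth inhibition is calculated against vehicle-treated cells.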

[2] = NCI Yeast Anticancer Drug Screen. Data for the mec2-1 strain (AID 157); conditions: S. cerevisiae mec2-1 strain, hits give high values
Outline: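 Compounds were applied to mec2-1 yeast cells. Their growth was then compared with that of vehicle-treated cultures to give growth inhibition.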

[3] = NCI Yeast Anticancer Drug Screen. Data for the sgs1 mgt1 strain (AID 161);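 further: 0% = growth of cultures given vehicle only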; conditions: S. cerevisiae sgs1 mgt1 strain, hits give high values
Outline: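 This yeast growth screen uses a strain with defined DNA-repair lesions; compound-treated growth is compared with vehicle-treated growth.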

[4] = NCI Yeast Anticancer Drug Screen. Data for the cln2 rad14 strain (AID 165);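 further: 0% = growth equal to vehicle treated cultures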; conditions: S. cerevisiae cln2 rad14 strain, hits give high values
Outline: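 Strain: cln2 rad14 yeast, altered in cell cycle control and DNA damage repair. Read-out: growth inhibition vs vehicle.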

[5] = NCI Yeast Anticancer Drug Screen. Data for the bub3 strain (AID 167); conditions: S. cerevisiae bub3 mutant strain, hits give high values
Outline: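 Inhibition values come from growth of compound-treated mutant yeast normalised to vehicle-treated controls.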

[6] = NCI Yeast Anticancer Drug Screen. Data for the mlh1 rad18 strain (AID 175); conditions: S. cerevisiae mlh1 rad18 strain growth inhibition, hits give high values
Outline: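 A repair-deficient yeast strain is exposed to test compound, and growth is scored relative to vehicle-treated controls.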

[7] = at 5.0 µM (retest, dose inferred, filed as 0.5)
[8] = at 50.0 µM (retest, dose inferred, filed as 5.0)

Measured: growth inhibition

CCCCCCCCCCSC(=NCC)NCC
active: [1]; [8] 99% | [2]; [8] 99% | [3]; [8] 99% | [4]; [8] 99% | [4]; at 50.0 µM 77.3% | [5]; [8] 99%
inactive: [1]; [7] 2% | [1]; at 50.0 µM 66.9% | [2]; [7] 4% | [2]; at 50.0 µM 49.9% | [3]; [7] 51% | [3]; at 50.0 µM 46.7% | [4]; [7] -6% | [5]; [7] 27% | [5]; at 50.0 µM 59%

COC(CC[P+](c1ccccc1)(c1ccccc1)c1ccccc1)(C(=O)c1ccccc1)c1ccccc1 (centres undefined)
active: [1]; [7] 91% | [1]; [8] 99% | [1]; at 50.0 µM 98.7% | [2]; [7] 97% | [2]; [8] 99% | [2]; at 50.0 µM 99.7% | [3]; [7] 88% | [3]; [8] 99% | [3]; at 50.0 µM 99.8% | [4]; [7] 90% | [4]; [8] 99% | [4]; at 50.0 µM 98.8% | [5]; [7] 94% | [5]; [8] 100% | [5]; at 50.0 µM 99.7% | [6]; [7] 92% | [6]; [8] 100% | [6]; at 50.0 µM 99.5%

Oc1cc2ccccc2cc1O
inactive: [1]; [7] 6% | [2]; [7] 5% | [3]; [7] 2% | [4]; [7] 3% | [5]; [7] 5% | [6]; [7] 5%
active: [1]; [8] 90% | [1]; at 50.0 µM 95.5% | [2]; [8] 77% | [2]; at 50.0 µM 86% | [3]; [8] 88% | [3]; at 50.0 µM 93.8% | [4]; [8] 90% | [4]; at 50.0 µM 92.4% | [5]; [8] 92% | [5]; at 50.0 µM 96.1% | [6]; [8] 93% | [6]; at 50.0 µM 96%

Cc1cccc2c1Oc1cc(Cl)ccc1C2NC(=O)CCN1CCN(CCO)CC1 (centres undefined)
active: [6]; at 50.0 µM 70.3%
inactive: [1]; [7] 0% | [1]; [8] 29% | [1]; at 50.0 µM 38% | [2]; [7] -11% | [2]; [8] -13% | [2]; at 50.0 µM -0.05% | [3]; [7] -3% | [3]; [8] 6% | [3]; at 50.0 µM 38.1% | [4]; [7] 11% | [4]; [8] 26% | [4]; at 50.0 µM 25.6% | [5]; [7] -8% | [5]; [8] 11% | [5]; at 50.0 µM 39.4% | [6]; [7] 3% | [6]; [8] 29%

CCC(CC)=NNc1ccc([N+](=O)[O-])cc1
inactive: [1]; [7] 7% | [2]; [7] 15% | [3]; [7] 8% | [4]; [7] 10% | [5]; [7] 4% | [5]; [8] 42% | [6]; [7] 11%
active: [1]; [8] 96% | [1]; at 50.0 µM 98.4% | [2]; [8] 95% | [2]; at 50.0 µM 97.7% | [3]; [8] 97% | [3]; at 50.0 µM 97.8% | [4]; [8] 94% | [4]; at 50.0 µM 95.3% | [5]; at 50.0 µM 97.9% | [6]; [8] 97% | [6]; at 50.0 µM 97.2%

C#Cc1cccc(N2C(=O)CCC2=O)c1
active: [1]; at 50.0 µM 91.7% | [2]; at 50.0 µM 93.6% | [3]; [7] 99% | [3]; [8] 99% | [3]; at 50.0 µM 94.1% | [4]; [7] 97% | [4]; [8] 99% | [4]; at 50.0 µM 91.2% | [5]; [7] 100% | [5]; [8] 97% | [5]; at 50.0 µM 92.3% | [6]; at 50.0 µM 91.8%
inactive: [1]; [7] 36% | [1]; [8] 44% | [2]; [7] 48% | [2]; [8] 43% | [6]; [7] 42% | [6]; [8] 40%

COc1ccc(C(=O)Nc2ccccc2[N+](=O)[O-])cc1
inactive: [1]; [7] -6% | [1]; [8] 7% | [1]; at 50.0 µM -1.15% | [2]; [7] -16% | [2]; [8] -23% | [2]; at 50.0 µM 8.3% | [3]; [7] -13% | [3]; [8] -11% | [3]; at 50.0 µM 10.4% | [4]; [7] -14% | [4]; [8] 5% | [4]; at 50.0 µM 48.5% | [5]; [7] -15% | [5]; [8] 13% | [5]; at 50.0 µM 19.2% | [6]; [7] -13% | [6]; [8] 0% | [6]; at 50.0 µM 16.2%

CC(=O)C1(C(C)=O)C2=C(C(=O)C(Cl)=C(Cl)C2=O)N2C=CC=CC21 (centres undefined)
inactive: [4]; [7] 40%
active: [1]; [7] 85% | [1]; [8] 95% | [1]; at 50.0 µM 98.3% | [2]; [7] 81% | [2]; [8] 97% | [2]; at 50.0 µM 98.5% | [3]; [7] 78% | [3]; [8] 97% | [3]; at 50.0 µM 98.3% | [4]; [8] 95% | [4]; at 50.0 µM 96.8% | [5]; [7] 91% | [5]; [8] 97% | [5]; at 50.0 µM 98.3%

C=C1C(=O)OC(CCCCCCCCCCCCC)C1C(=O)O (centres undefined)
inactive: [1]; [7] 69% | [4]; [7] 63%
active: [1]; [8] 89% | [1]; at 50.0 µM 84% | [2]; [7] 93% | [2]; [8] 89% | [2]; at 50.0 µM 89.5% | [3]; [7] 71% | [3]; [8] 84% | [3]; at 50.0 µM 76.3% | [4]; [8] 85% | [4]; at 50.0 µM 85% | [5]; [7] 86% | [5]; [8] 90% | [5]; at 50.0 µM 86.5% | [6]; [7] 86% | [6]; [8] 89% | [6]; at 50.0 µM 80.8%

O=C(Nc1cccc2ccccc12)OCC1CCc2ccccc2C1 (centres undefined)
active: [5]; at 50.0 µM 72.2%
inactive: [1]; [7] -1% | [1]; [8] 6% | [1]; at 50.0 µM 12.9% | [2]; [7] -6% | [2]; [8] 2% | [2]; at 50.0 µM 22.6% | [3]; [7] -4% | [3]; [8] 17% | [3]; at 50.0 µM 54.2% | [4]; [7] -8% | [4]; [8] -9% | [4]; at 50.0 µM 9.25% | [5]; [7] -2% | [5]; [8] 29% | [6]; [7] -5% | [6]; [8] 27% | [6]; at 50.0 µM 31.1%
